Source: PubChem BioAssay
ALOX15B inhib: 15-hLO-2 (ALOX15B) enzyme inhibition | purified 15hLO-2, xylenol orange hydroperoxide absorbance | Potency, µM (highest dose often 57.1 µM), for the others: top-dose activity change, negative = inhibition, hits mostly inhibitors | 0.56% of 110,000 active | O15296; further: nearly all actives have a fitted effect of over 60% in size
Target sequence (O15296 whole entry, looked up): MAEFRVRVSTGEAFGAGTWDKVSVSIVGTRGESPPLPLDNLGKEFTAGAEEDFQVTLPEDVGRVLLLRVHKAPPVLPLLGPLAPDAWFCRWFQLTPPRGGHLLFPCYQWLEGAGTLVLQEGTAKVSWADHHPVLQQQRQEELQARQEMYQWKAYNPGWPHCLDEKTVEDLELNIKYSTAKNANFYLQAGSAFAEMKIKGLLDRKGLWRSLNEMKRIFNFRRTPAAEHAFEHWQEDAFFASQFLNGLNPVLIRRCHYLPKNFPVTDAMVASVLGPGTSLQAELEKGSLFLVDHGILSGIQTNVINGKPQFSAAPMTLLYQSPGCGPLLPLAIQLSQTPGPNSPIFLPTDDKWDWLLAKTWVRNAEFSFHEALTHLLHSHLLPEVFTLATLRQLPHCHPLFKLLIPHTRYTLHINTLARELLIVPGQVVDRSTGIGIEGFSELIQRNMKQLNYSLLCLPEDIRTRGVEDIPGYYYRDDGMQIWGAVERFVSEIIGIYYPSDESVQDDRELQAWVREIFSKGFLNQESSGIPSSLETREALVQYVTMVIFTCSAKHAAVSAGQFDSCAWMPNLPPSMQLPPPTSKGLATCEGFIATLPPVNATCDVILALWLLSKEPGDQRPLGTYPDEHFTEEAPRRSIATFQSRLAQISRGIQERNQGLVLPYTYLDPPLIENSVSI
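Purified human 15hLO-2 (50 nM) preincubated 15 min with compound, then 45 uM arachidonic acid for 90 min at RT in 25 mM Hepes pH 7.5, 0.01% Triton X-100. Hydroperoxide detected by Fe-xylenol orange; 573/405 nm absorbance ratio.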
ALOX12 inhib: inhibitors of human 12-lipoxygenase (ALOX12) | P18054 | purified 12-hLO, xylenol orange hydroperoxide absorbance | Potency, µM (doses to about 57.1 µM), for inactives: top-dose activity change, negative = inhibition, actives largely listed as inhibitors | 0.12% of 150,000 active | AID 1452; further: nearly all actives have a fitted effect of over 55% in size
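Hydroperoxide formation by human 12-lipoxygenase from 40 uM arachidonic acid was followed colorimetrically via ferric-xylenol orange complex, using the 573/405 nm absorbance ratio. Enzyme concentration was 150 nM, with 30 min reaction at room temperature.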
Active calls of the source: *; ? = inconclusive; · = not tested or not shown; [ ] = another dose, or the depositor's remark. Many of the other results were omitted from the sample, so hits are more common in it than they were. The call rests on the fitted dose curve; in most records, active means well fitted curve in the direction sought with a large enough effect; inconclusive means small, poorly fitted or top-dose-only effect, or another doubt; inactive means no such curve, though single readings can be large; an effect the other way counts as inactive or inconclusive. On the % scale 0 is the no-effect control and ±100 the full control effect; potency means the concentration at half of the fitted maximal effect.

SMILES	ALOX15B inhib	ALOX12 inhib
Cc1cc(C(=O)Nc2sc3c(c2C#N)CCC(C)C3)cs1 (stereo not given)	-12%	-5%
COc1cc(/C=C2/C(=O)NN(c3cccc(F)c3)C2=O)ccc1OC(=O)c1ccco1	·	-4%
CC(C)(C)c1ccc(-c2nc(C=O)c3ccccn23)cc1	-8%	-15%
O=C(CC1(O)C(=O)c2ccccc2C1=O)c1ccccc1	·	-4%
CCCCCCCC[N+](CCCCCCCC)(CCCCCCCC)CCCCCCCC	32µM*	?
Cc1ccc(C(=O)N2CCN(c3ccc(Cl)cc3)CC2)cc1	6%	-2%
Cc1cc(=O)c2c(O)c3c(O)cc(O)c4c5c(O)cc(O)c6c(O)c7c(=O)cc(C)c8c1c2c(c34)c(c65)c78	2.5µM*	?
CC1CCN(c2ccccc2NC(=S)NC(=O)c2ccc(-c3cccc([N+](=O)[O-])c3)o2)CC1	16µM*	-6%
COc1ccc2c3c(cccc13)N(C)N=C2C	2.5µM*	?
CCN(CC)C(C)CN1c2ccccc2Sc2ccccc21 (stereo not given)	13µM*	13µM*
O=C(O)C1CC(=O)N(CCC23CC4CC(CC(C4)C2)C3)C(=Nc2ccccc2)S1 (stereo not given)	·	-19%
CCCCCCCCCCCCOC1OC(CO)C(O)C(O)C1NC(C)=O (stereo not given)	·	-1%
O=S(=O)(NCCNC/C=C\c1ccc(Br)cc1)c1cccc2cnccc12	46%	-9%
S=C1NCCc2ccccc2C1c1ccccc1 (stereo not given)	·	28µM*
Oc1cc(O)cc(/C=C/c2ccc(O)c(O)c2)c1	4.5µM*	?
CN1C[C@@H](C(=O)N[C@]2(C)O[C@]3(O)[C@H]4CCCN4C(=O)[C@H](Cc4ccccc4)N3C2=O)C[C@H]2c3cccc4[nH]cc(c34)C[C@@H]21	15%	-1%
O=C1[C@@H]2[C@@H](C(=O)N1c1ccc(OCc3ccccc3)cc1)[C@@H]1c3ccccc3[C@@H]2[n+]2ccccc21	19%[11.4 µM]	14%[11.4 µM]
CC(=NCC(=O)O)c1ccccc1	-13%[11.4 µM]	-11%[11.4 µM]
C[C@H]1[C@H](O)[C@@H](C)C=CC=CC=CC=CC=CC=CC=C[C@H](O[C@@H]2O[C@@H](C)[C@H](O)[C@@H](N)[C@@H]2O)C[C@@H]2O[C@](O)(C[C@@H](O)C[C@@H](O)[C@@H](O)CC[C@@H](O)C[C@@H](O)CC(=O)O[C@H]1C)C[C@H](O)[C@H]2C(=O)O	3%[11.4 µM]	-18%[11.4 µM]
COc1ccc(/C=C/C2=C[C@]3(C)C[C@]2(C)[C@H](c2ccc(OC)cc2)CC3=O)cc1	·	4%
CC1=NOC(=O)/C1=C/c1ccc(-c2ccc(Cl)cc2)o1	7.9µM*	?
O=C1c2ccccc2C(=O)C1(O)O	25µM*	?
COC(=O)C1=C(C)Nc2ccc(C)cc2S1	6.3µM*	-20%
CCC(c1ccc(O)cc1)C(CC)c1ccc(O)cc1 (stereo not given)	?	-23%
Cc1cc(C)nc(Nc2ccc(N3CCOCC3)cc2)n1	-5%	-1%
SMILES	ALOX15B inhib	ALOX12 inhib
N#C/C(=C\c1ccc(O)c(O)c1)C(=O)c1ccc(O)c(O)c1	-29%	?
CCN(CC)CCCN1C=C2C(=O)C(C)(OC(=O)c3cccs3)C(=O)C=C2C=C1CCCC(=O)OC (stereo not given)	·	0%[11.4 µM]
N#Cc1cc(Oc2cccc3cccnc23)c(-n2nnc3ccccc32)cc1C#N	?	10µM*
C[C@H]1Cc2c(COc3ccccc3)nc3c(c2CO1)CN(S(=O)(=O)c1ccc(Cl)c2nonc12)CC3	·	-6%[11.4 µM]
CC1=NOC(=O)/C1=C\c1ccc(-c2cccc(Cl)c2)o1	2.5µM*	-26%
CN(C)c1ccc(N2C(=O)CC(Nc3ccc(N4CCOCC4)cc3)C2=O)cc1 (stereo not given)	·	-7%
O=C(c1[nH]o[n+](=O)c1C(=O)c1csc2ccccc12)c1csc2ccccc12	-3%[11.4 µM]	-4%[11.4 µM]
NS(=O)(=O)c1ccc(S(=O)(=O)N2CCCC2)cc1	-1%	4%
COc1ccc(OC)c(S(=O)(=O)Nc2ccc(O)c3ccccc23)c1	16µM*	-18%
O=C(NCC1COc2ccccc2O1)c1ccccc1 (stereo not given)	-5%	1%
Nc1ncnc2c1ncn2[C@@H]1O[C@@H](CO)[C@H](O)[C@@H]1O	-6%	2%
COc1ccccc1/C=C\C=N\n1c(-c2ccc(Cl)cc2)n[nH]c1=S	·	-1%
C=CC1=C(C)C2=NC1=CC1=NC(=CC3=NC(=CC4=NC(=C2)C(C)=C4CCC(=O)O)C(CCC(=O)O)=C3C)C(C=C)=C1C.[Zn]	13µM*	?
O=C1OC(=O)[C@@H]2[C@@H]1[C@@H]1CC[C@H]2O1	3%	-3%
O=[N+]([O-])c1ccc2c(N=Nc3ccc4ccccc4c3O)c(O)cc(S(=O)(=O)O)c2c1	4µM*	?
CCc1ccc(O)c(N=Cc2ccccc2O)c1	16µM*	?
Cn1c(=O)c(-c2cc(F)cc(F)c2)nc2cnc(N3CCNCC3)nc21	18%	·
Cc1ccccc1NC(=S)NCc1ccc2[nH]c3c(c2c1)CCCC3	·	14µM*
CCOC(=O)Cc1csc(NC(=O)NC2(C(F)(F)F)Oc3ccc(Cl)cc3O2)n1 (stereo not given)	?	-25%
COC(=O)c1ccc(O)cc1	-6%[0.0915 µM]	1%[0.00818 µM]
O=C(NC(NC(=S)Nc1ccccc1)C(Cl)(Cl)Cl)c1cccc(Cl)c1 (stereo not given)	25µM*	?
CN(C)CCNC(=O)c1ccc(Cc2nc3ccccc3[nH]2)cc1	·	1%
O=C(Nc1ccc(NC(=S)NC(=O)c2cccs2)cc1)c1ccccc1	·	-2%
CCOC(=O)C1=C(C)N=C2c3ccccc3C(=O)C2C1c1ccc(Cl)cc1 (stereo not given)	-14%	-12%
Cc1cc(S(=O)(=O)Nc2ccccc2C(=O)O)ccc1F	·	-1%
SMILES	ALOX15B inhib	ALOX12 inhib
O=C(CCc1ccccc1)NNC(=S)NC(=O)c1ccccc1	-10%	-12%
COc1cc(C)cc(OC)c1/C=C\C(=O)O	-4%[11.4 µM]	-7%[11.4 µM]
CC1=C(C#N)c2nc(N)c(C#N)c(C)c2/C1=C\c1ccc(C)cc1	25µM*	-4%
Cc1ccc(C(=O)O[C@@H](C(=O)O)[C@@H](OC(=O)c2ccc(C)cc2)C(=O)O)cc1 (tested in a mixture with another compound)	-5%	3%
O=C(NCCc1ccccc1)C(=O)NC1CCCCC1	-1%	-4%
O=C(O)c1cc(NCc2ccc3c(c2)OCO3)ccc1N1CCOCC1	-7%	-3%
Cc1cccc(N2CSC3=C(C#N)C(c4ccc(C)o4)CC(=O)N3C2)c1 (stereo not given)	?	-26%
NC(=S)NCCC[C@@H](N)C(=O)O	-8%	-5%
CC(C)(C(=O)O)c1ccc([C@@H](O)CCCN2CCC(C(O)(c3ccccc3)c3ccccc3)CC2)cc1	-1%	3%
COc1ccc2ccccc2c1C1CC(=O)N2CN(C3CCCCC3)CSC2=C1C#N (stereo not given)	?	-22%
O=C(OCC(=O)N1CCN(C(=O)c2ccco2)CC1)c1cc(-c2ccc(Cl)c(Cl)c2Cl)nc2ccccc12	-8%	4%
O=C1NC2(CCCCC2)C(=O)N1c1ccccc1	-11%	1%
COc1cc2c(C)c3c4c(cc(OC)c(OC)c4c2cc1OC)CCN3C	-2%	-7%
N#C/C(=C\c1ccc(N2CCOCC2)o1)c1nc2ccccc2[nH]1	-28%	-2%
CN(C)c1ccc(N=c2sc3ccccc3n2C)cc1	7.9µM*	-6%
COc1cc2c(C=O)c3c4c(cc(OC)c(OC)c4c2cc1OC)CCN3C	32µM*	?
S=C(NCCc1ccc(Cl)cc1)Nc1ccc(Cl)cc1Cl	·	11µM*
O=C1CSC2=NCN(c3ccc4c(c3)OCO4)CN12	-6%	-12%
COc1ccc(-c2cnn(-c3ccccc3)c2N)cc1OC	-4%	-2%
O=S(=O)(O)c1ccc(N=Nc2ccc3c(S(=O)(=O)O)cccc3c2O)c2ccccc12	-3%[11.4 µM]	1%[11.4 µM]
